IL-1B inflam inh: inflammasome signaling inhibition, IL-1 beta readout; THP-1 LPS/ATP IL-1B secretion, AlphaLISA, 16 h; hits give low values; activity change, % at 57.5 µM; 360,000 tested, 4.7% active; in the data active = activity change below about -50%; inconclusive = mostly about -30% to -49%
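THP-1 cells pretreated 1 hr with compounds (up to 57.5 uM final), then stimulated with LPS (250 ng/mL final) plus ATP (1.25 mM final); secreted IL-1B measured by AlphaLISA after 16 hr, decreased signal indicating inhibition.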
ELG1 repair inh: ELG1-dependent DNA repair inhibition; HEK293T ELG1-luciferase reporter, luminescence, 16 h; DNA damage induced by 5-fluorouridine; Potency, µM (doses to about 46.1 µM), for the others: top-dose activity change, negative = inhibition, most hits filed as inhibitors; 330,000 tested, 2.3% active; also: potency is read from the fitted curve at half-maximal effect; nearly all actives have a fitted effect of over 55% in size
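DMSO vehicle served as the neutral condition. Each well held 2,000 cells given 5-fluorouridine plus compound; after 16 hr at 37 °C/5% CO2, ONE-Glo was added and luciferase measured 30 min later.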
HT1080-NT tox: kills 2HG-producing HT-1080-NT fibrosarcoma cells. HT-1080-NT fibrosarcoma viability, CellTiter-Glo ATP luminescence, 48 h. Potency, µM (titrated, usually from 46.1 µM), for inactives: top-dose activity, negative = less viability, most hits filed as cytotoxic. 360,000 tested, 1.6% active;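 also: NT is the 2HG producing partner of a matched IDH1 knockdown line; potency is read from the fitted curve at half-maximal effect; 0% = DMSO-treated cells and -100% = media-only wells without cells; nearly all actives have a fitted effect of over 55% in size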
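Luminescent CellTiter-Glo readout after 48 hours of compound exposure at 37 degrees C defined viability of HT-1080-NT cells. Activity was normalized to DMSO wells and cell-free media wells; concentration-response curves were fitted and assigned curve classes.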
HT1080 IDH1KD tx: kills HT-1080 cells with IDH1 knockdown. 360,000 tested, 2% active. HT-1080 IDH1 knockdown viability, ATP luminescence, 48 h. Potency, µM (doses to about 46.1 µM), inactives show at the top dose activity, negative = toxicity, hits mostly cytotoxic;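 also: potency is read from the fitted curve at half-maximal effect; 0% = DMSO wells and -100% = cell-free medium wells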
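Luminescent ATP read-out (CellTiter-Glo, 10 min at room temperature) after 48 h compound exposure at 37 °C gave viability of IDH1-knockdown HT-1080 cells. Activity was normalised to DMSO and cell-free wells, then fitted as concentration-response curves.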
TDP1 cell CPT: growth inhibition of DT40 Tdp1-/-;hTDP1 cells with camptothecin (screen for TDP1 inhibitors) | 420,000 tested, 12% active | chicken DT40 Tdp1-/-;hTDP1 cells + 20 nM CPT, ATP luminescence, 48 h | AID 686979 | Potency, µM (top dose mostly 46.2 µM), without a hit: top-dose activity change, negative = growth inhibition, usual class: inhibitors; also: potency is read from the fitted curve at half-maximal effect; nearly all actives have a fitted effect of over 55% in size
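Chicken DT40 Tdp1-/- cells stably complemented with human TDP1 were seeded at 400 cells/well in medium containing 20 nM camptothecin, exposed to pin-transferred compounds, and grown at 37 °C for at least 48 hr. Viability was read as ATP luminescence.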
TDP1 cell noCPT: qHTS for Inhibitors of human tyrosyl-DNA phosphodiesterase 1 (TDP1): qHTS in cells in absence of CPT; DT40 Tdp1-/- hTDP1 cells, no CPT, ATP luminescence, 48 h; Potency, µM (doses to about 46.2 µM), for the others: at the highest dose activity change, negative = growth inhibition, hits mostly inhibitors; 420,000 tested, 15% active; also: potency is read from the fitted curve at half-maximal effect; nearly all actives have a fitted effect of over 55% in size
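Cells were dispensed at 400 per well, compounds added by pin tool, plates incubated ≥48 hr at 37 °C, then CellTiter-Glo added for 30 min at room temperature before luminescence reading. Line: DT40 Tdp1-/- complemented with hTDP1; camptothecin omitted.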
The depositor's hits bear a star. Shown are actives, neighbours in structure and some others; about 19% of the full set was active somewhere. Unless noted, calls follow the shape of the dose curve; as a rule, active = well fitted curve in the direction sought with a large enough effect; inconclusive = small, poorly fitted or top-dose-only effect, or another doubt; inactive = no such curve, though single readings can be large; an effect the other way counts as inactive or inconclusive. Unless noted, % is scaled to controls: 0 for no effect and ±100 for the full control effect.

For COC(=O)Cc1c(C)c2ccc(OC3CCCCC3=O)c(C)c2oc1=O (stereo unspecified) the results were IL-1B inflam inh -26, ELG1 repair inh -12%, HT1080-NT tox -24%, HT1080 IDH1KD tx -13%, TDP1 cell CPT inconclusive and TDP1 cell noCPT 18µM*.
For Cc1cccc(NC2=NC(=S)N(c3cccc(C(=O)O)c3)C23CCCCC3)c1 the results were IL-1B inflam inh 23, ELG1 repair inh 0%, HT1080-NT tox -3%, HT1080 IDH1KD tx 2%, TDP1 cell CPT -6% and TDP1 cell noCPT -5%.
`CCOc1ccc(C(=O)c2cc([N+](=O)[O-])ccc2N2CCOCC2)cc1` gave IL-1B inflam inh 8, ELG1 repair inh -3%, HT1080-NT tox 0.037µM*, HT1080 IDH1KD tx 0.026µM*, TDP1 cell CPT 0.13µM* and TDP1 cell noCPT 0.16µM*.
Cc1conc1NC(c1cccs1)c1ccc2cccnc2c1O (stereo unspecified) was read as ELG1 repair inh 1%.
For O=C(Cc1ccccc1)N1CCN(c2ccc([N+](=O)[O-])cc2)CC1 the results were IL-1B inflam inh 0, ELG1 repair inh inconclusive, HT1080-NT tox -7%, HT1080 IDH1KD tx -11%, TDP1 cell CPT inconclusive and TDP1 cell noCPT inconclusive.
Screening COc1cccc(C2NC(=O)NC(C)=C2C(=O)OCC2CCCCC2)c1 (stereo unspecified) returned IL-1B inflam inh -7, ELG1 repair inh 18%, HT1080-NT tox -8%, HT1080 IDH1KD tx 0%, TDP1 cell CPT inconclusive and TDP1 cell noCPT -21%.
COc1ccc(CCNC(=O)CSc2ccccn2)cc1OC was read as IL-1B inflam inh 0, ELG1 repair inh 4%, HT1080-NT tox 0%, HT1080 IDH1KD tx 17%, TDP1 cell CPT 5% and TDP1 cell noCPT 23%.
`CCn1nc(C)cc1C(=O)NCCN1Cc2ccccc2OC(c2ccccc2F)C1` (stereo unspecified) gave TDP1 cell CPT inconclusive and TDP1 cell noCPT 16µM*.
Screening O=C(Nc1cc2c3c(c1)CC(=O)N3CCC2)c1c(F)cccc1F returned IL-1B inflam inh 12, ELG1 repair inh inconclusive, HT1080-NT tox 9%, HT1080 IDH1KD tx 7%, TDP1 cell CPT -1% and TDP1 cell noCPT -2%.
`COc1ccc(C(=O)Nc2ccc(Cl)cc2C(=O)NCc2ccco2)cc1OC` gave IL-1B inflam inh -58*, ELG1 repair inh 16µM*, HT1080-NT tox 4%, HT1080 IDH1KD tx 10%, TDP1 cell CPT inconclusive and TDP1 cell noCPT inconclusive.
For CCc1ccc(-n2c(SCc3ccccc3C)nc3[nH]ncc3c2=O)cc1 the results were TDP1 cell CPT inconclusive and TDP1 cell noCPT 21µM*.
For CC1(C)CC(=O)C2=C(C1)OC(N)=C(C#N)C2C#Cc1ccccc1 (stereo unspecified) the results were IL-1B inflam inh -96*, ELG1 repair inh 27%, HT1080-NT tox inconclusive, HT1080 IDH1KD tx inconclusive, TDP1 cell CPT 5.2µM* and TDP1 cell noCPT 4.6µM*.
Screening CN1c2c(nc(N)[nH]c2=O)NCC1CNc1ccc(C(=O)NC(CCC(=O)O)C(=O)O)cc1 (stereo unspecified) returned TDP1 cell CPT 5% and TDP1 cell noCPT inconclusive.
`Cc1ccc(-c2cc(C(=O)Nc3ccccc3C)c3ccccc3n2)o1` gave IL-1B inflam inh 5, ELG1 repair inh inconclusive, HT1080-NT tox -15%, HT1080 IDH1KD tx -5%, TDP1 cell CPT inconclusive and TDP1 cell noCPT 18µM*.
`CC(C)NC(=O)C1CCN(C(=O)N2CC(C)Oc3ccccc32)CC1` (stereo unspecified) gave TDP1 cell CPT 10% and TDP1 cell noCPT -8%.
Screening Cc1cc(N2CCN(C(=O)c3ccco3)CC2)n2nc(-c3cccc(F)c3)cc2n1 returned IL-1B inflam inh -24, ELG1 repair inh 16µM*, HT1080-NT tox 2%, HT1080 IDH1KD tx 6%, TDP1 cell CPT inconclusive and TDP1 cell noCPT inconclusive.
Screening Cc1ccc(S(=O)(=O)N2CCN(c3nc(-c4cccnc4)nc4ccccc34)CC2)cc1 returned HT1080-NT tox 19%, HT1080 IDH1KD tx 1%, TDP1 cell CPT 13µM* and TDP1 cell noCPT 11µM*.
`COc1ccc(Cn2c(=O)[nH]c3cc(C(=O)N4CCN(c5cc(Cl)ccc5C)CC4)ccc3c2=O)cc1` gave TDP1 cell CPT 15µM* and TDP1 cell noCPT 15µM*.
Screening C[C@H](CO)N1C[C@H](C)[C@@H](CN(C)S(=O)(=O)c2ccccc2)Oc2c(NC(=O)NC3CCCCC3)cccc2C1=O returned IL-1B inflam inh -51*, ELG1 repair inh inconclusive, HT1080-NT tox -18%, HT1080 IDH1KD tx -10%, TDP1 cell CPT 18µM* and TDP1 cell noCPT inconclusive.
Screening CCCCc1c(-c2ccccc2OC)ncn1Cc1ccc(Cl)cc1 returned IL-1B inflam inh inconclusive, HT1080-NT tox inconclusive, HT1080 IDH1KD tx 18µM*, TDP1 cell CPT 13µM* and TDP1 cell noCPT 12µM*.
NC(=O)CC(NC(=O)c1ccc(Br)cc1)c1ccc(N2CCC(Br)CC2)c([N+](=O)[O-])c1 (stereo unspecified) was read as IL-1B inflam inh -26, ELG1 repair inh -6%, HT1080-NT tox -12%, HT1080 IDH1KD tx -14%, TDP1 cell CPT 18µM* and TDP1 cell noCPT 12µM*.
`CC(=NNC(=S)N1CCCCCC1)c1cccc2cccnc12` gave IL-1B inflam inh -101*, HT1080-NT tox -8%, HT1080 IDH1KD tx inconclusive, TDP1 cell CPT 0.016µM* and TDP1 cell noCPT 0.021µM*.
Screening CCN(CC)S(=O)(=O)c1ccc2c(c1)c(=O)c(C(=O)N1CCN(c3cccc(C)c3)C(C)C1)cn2C (stereo unspecified) returned TDP1 cell CPT -26% and TDP1 cell noCPT inconclusive.
`O=c1c(-c2ccc(F)cc2)nc2cnc(N3CCOCC3)nc2n1Cc1cccs1` gave TDP1 cell CPT -24% and TDP1 cell noCPT -21%.
For COc1ccc(C2=NS(=O)(=O)N(C)C(C(=O)N3CCC(C)CC3)=C2)cc1 the results were IL-1B inflam inh 22, ELG1 repair inh -8%, HT1080-NT tox 18%, HT1080 IDH1KD tx -2%, TDP1 cell CPT inconclusive and TDP1 cell noCPT inconclusive.
CCCOCC(O)CCc1n[nH]c(=S)n1-c1ccccc1 (stereo unspecified) was read as IL-1B inflam inh -5, ELG1 repair inh 6%, HT1080-NT tox 14%, HT1080 IDH1KD tx 4%, TDP1 cell CPT 6% and TDP1 cell noCPT -2%.
